Screening data (PubChem BioAssay)
Only some compounds are listed: those with a hit (about 11% of all), similar ones and a draw of the others.
hNpr1 antagonist: blocks ANP-stimulated signaling of human Npr1 receptor. hit rate 1.6% among 76,000. Potency, µM (highest dose often 46.3 µM), usual class: inhibitors. P16066. HEK293 hNpr1 GloSensor cGMP, ANP-stimulated luminescence; calls by dose curve; also: nearly all actives have a fitted effect of over 60% in size
Target sequence (P16066 whole entry, looked up): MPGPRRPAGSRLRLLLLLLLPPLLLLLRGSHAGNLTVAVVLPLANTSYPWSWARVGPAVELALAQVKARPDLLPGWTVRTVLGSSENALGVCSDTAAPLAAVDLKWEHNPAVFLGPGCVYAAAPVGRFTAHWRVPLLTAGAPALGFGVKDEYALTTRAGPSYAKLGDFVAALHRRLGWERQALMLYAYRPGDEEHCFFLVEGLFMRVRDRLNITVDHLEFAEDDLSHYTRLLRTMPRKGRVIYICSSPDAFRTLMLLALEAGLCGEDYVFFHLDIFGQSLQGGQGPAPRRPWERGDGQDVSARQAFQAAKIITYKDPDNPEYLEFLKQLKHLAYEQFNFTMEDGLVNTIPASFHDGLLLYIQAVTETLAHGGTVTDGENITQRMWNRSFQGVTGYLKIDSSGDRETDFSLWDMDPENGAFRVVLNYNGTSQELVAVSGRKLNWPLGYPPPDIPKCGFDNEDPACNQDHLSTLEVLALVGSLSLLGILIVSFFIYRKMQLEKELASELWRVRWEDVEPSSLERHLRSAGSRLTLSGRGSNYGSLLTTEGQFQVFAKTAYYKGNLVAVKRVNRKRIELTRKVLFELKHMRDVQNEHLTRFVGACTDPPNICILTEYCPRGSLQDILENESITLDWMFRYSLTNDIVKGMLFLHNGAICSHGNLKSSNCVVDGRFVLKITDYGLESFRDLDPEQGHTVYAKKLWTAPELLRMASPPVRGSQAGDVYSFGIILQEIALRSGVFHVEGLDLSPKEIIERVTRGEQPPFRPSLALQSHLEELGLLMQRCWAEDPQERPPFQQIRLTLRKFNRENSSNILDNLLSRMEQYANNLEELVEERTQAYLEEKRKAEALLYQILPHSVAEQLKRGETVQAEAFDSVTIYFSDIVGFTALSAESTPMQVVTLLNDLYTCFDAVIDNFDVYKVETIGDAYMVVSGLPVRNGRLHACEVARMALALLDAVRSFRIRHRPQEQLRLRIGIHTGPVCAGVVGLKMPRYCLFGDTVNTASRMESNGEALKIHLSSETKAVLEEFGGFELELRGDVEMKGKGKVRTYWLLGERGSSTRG
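Compound pre-incubated 30 min at room temperature on GloSensor-loaded HEK293 cells stably carrying hNpr1 and the pGS-40F cGMP biosensor. Stimulation uses hNppA at 0.1 nM final; luminescence is taken at baseline and 20 min post-agonist.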
HEK cytotox: kills HEK 293 cells; HEK 293 viability, ATP luminescence (CellTiter-Glo), 48-72 h; Potency, µM (series often up to 115 µM), actives largely listed as inhibitors; hit rate 6.6% among 94,000; also: nearly all actives have a fitted effect of over 60% in size
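CellTiter-Glo luminescence (cellular ATP) was read after 48 or 72 hr of compound exposure at 37 degree Celsius. Cells were HEK 293 plated at 250 cells/well.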
FLuc inh-1: blocks purified firefly luciferase enzyme activity; P08659; Potency, µM (top dose mostly 115 µM), hits mostly inhibitors; AID 1347043; hit rate 2.5% among 76,000; purified P. pyralis luciferase, luminescence, biochemical; also: nearly all actives have a fitted effect of over 65% in size
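Cell-free enzyme assay, 10nM P. pyralis luciferase, luciferin and ATP each at 10uM. Inhibition profiled over a 6-point titration, read as luminescence.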
3T3 cytotox: NIH 3T3 cell cytotoxicity. NIH 3T3 viability, CellTiter-Glo ATP luminescence, 48-72 h. hit rate 4.3% among 94,000. Potency, µM (doses to about 96.7 µM), usual class: inhibitors; also: nearly all actives have a fitted effect of over 55% in size
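Cells were seeded at 400 per well, treated with pin-transferred compound, and kept 48 or 72 hr at 37 °C before CellTiter-Glo addition and luminescence imaging of cellular ATP.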
FLuc SDR -ATP: firefly luciferase binding stabilization, ATP absent | shares compounds with FLuc inh-1 | Purified FLuc-C-HiBiT, Nano-Glo HiBiT luminescence, no ATP | Potency, µM (top dose mostly 32.7 µM), most hits filed as activators | hit rate 7.8% among 1,300 | AID 1963318; also: nearly all actives have a fitted effect of over 55% in size
FLuc SDR ATP: firefly luciferase binding stabilization, ATP added; shares compounds with FLuc inh-1; purified FLuc-C-HiBiT + ATP, HiBiT complementation luminescence; Potency, µM (series often up to 32.7 µM), actives largely listed as activators; hit rate 8.7% among 1,300; AID 1963319;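 also: signal reports ligand binding via conformational change of the enzyme rather than luciferase catalysis; nearly all actives have a fitted effect of over 55% in size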
FLuc inh-2: firefly luciferase enzyme inhibition; shares compounds with FLuc inh-1; purified FLuc-C-HiBiT enzyme, luciferin luminescence; Potency, µM (highest dose often 32.7 µM), most hits filed as inhibitors; hit rate 42% among 1,300; AID 1963320; also: nearly all actives have a fitted effect of over 70% in size
A number is an active result. Unless noted, calls follow the shape of the dose curve; as a rule, active = well fitted curve in the direction sought with a large enough effect; inconclusive = small, poorly fitted or top-dose-only effect, or another doubt; inactive = no such curve, though single readings can be large; an effect the other way counts as inactive or inconclusive.

What do the screens show for `CC(C)CNc1ccc2c(n1)C(C)(C(=O)N1CCOCC1)CN(Cc1ccccc1)C2` (stereo not given)?
hNpr1 antagonist: inactive; HEK cytotox: inconclusive; FLuc inh-1: inactive; 3T3 cytotox: inconclusive

How did CCN1CCN(CCCNC(=O)C2CCCCC(=O)N2Cc2cccc(OC)c2)CC1 (stereo not given) do in these assays?
HEK cytotox: inactive; 3T3 cytotox: inactive

Results for CNC(=O)c1cc(C2CC2)nc2onc(C3CCCN3C(=O)c3cccc(OC)c3)c12 (stereo not given) ?
HEK cytotox: inactive; 3T3 cytotox: inactive

What do the screens show for `COc1ccc(-c2cccc(C(=O)NCC(C)C)c2)nn1`?
HEK cytotox: inactive; 3T3 cytotox: inconclusive

How did Cc1ccc(/C=C/c2nc3ccccc3n2S(=O)(=O)c2cccc(Cl)c2)cc1 do in these assays?
FLuc SDR -ATP: 0.56µM; FLuc SDR ATP: 0.7µM; FLuc inh-2: 0.12µM

How did CC(C)(C)n1cc(-c2cc(C(=O)N3C[C@H]4CC[C@H]3C4)c3ccccc3n2)cn1 do in these assays?
hNpr1 antagonist: inactive; HEK cytotox: inconclusive; FLuc inh-1: 2.8µM; 3T3 cytotox: inconclusive; FLuc SDR -ATP: inconclusive; FLuc SDR ATP: inconclusive; FLuc inh-2: 7µM

What do the screens show for `O=C1CC2(CCN(CC3CC3)CC2)Oc2ccccc21`?
hNpr1 antagonist: 35µM; HEK cytotox: inconclusive; FLuc inh-1: 7.9µM; 3T3 cytotox: inconclusive; FLuc SDR -ATP: inactive; FLuc SDR ATP: inconclusive; FLuc inh-2: inconclusive

Results for O=C1c2cnc(-c3cccc(C(F)(F)F)c3)nc2OCCN1CC1CC1 ?
hNpr1 antagonist: inconclusive; HEK cytotox: inconclusive; FLuc inh-1: 3.2µM; 3T3 cytotox: inconclusive; FLuc SDR -ATP: inconclusive; FLuc SDR ATP: inconclusive; FLuc inh-2: 9µM

Results for COc1cccc(-c2nc3cnccn3c2NCCC(=O)N2CCc3ccccc32)c1 ?
hNpr1 antagonist: inactive; HEK cytotox: inconclusive; FLuc inh-1: inactive; 3T3 cytotox: inactive

How did COc1ccc(-c2ccccc2C(=O)N2CCC(NC(=O)c3ccc(F)cc3)CC2)nn1 do in these assays?
HEK cytotox: inactive; 3T3 cytotox: inactive

Results for CS(=O)(=O)N1CC2(CCCN(CC3CC3)C2)Cc2ccccc21 (stereo not given) ?
HEK cytotox: inactive; 3T3 cytotox: inactive

What do the screens show for `Cc1[nH]cnc1CN1CCNc2cc(Nc3ccccc3)ncc2C1`?
hNpr1 antagonist: inactive; HEK cytotox: inconclusive; FLuc inh-1: 6.31µM; 3T3 cytotox: inconclusive; FLuc SDR -ATP: inactive; FLuc SDR ATP: inactive; FLuc inh-2: inconclusive

Results for COc1ccc(-c2cc3c(=O)n(CCNC(=O)c4ccco4)ccn3n2)cc1 ?
hNpr1 antagonist: inactive; HEK cytotox: inconclusive; FLuc inh-1: 7.9µM; 3T3 cytotox: inconclusive; FLuc SDR -ATP: inconclusive; FLuc SDR ATP: inconclusive; FLuc inh-2: 9.9µM

What do the screens show for `CN1C(=O)[C@@H]2C[C@@H](CN2Cc2nccs2)Oc2ccccc21`?
hNpr1 antagonist: inactive; HEK cytotox: inconclusive; FLuc inh-1: inactive; 3T3 cytotox: inactive

What do the screens show for `CCN1c2cc(C(=O)NCc3cccc(C)c3)ccc2C(=O)N2CCCCCC21` (stereo not given)?
hNpr1 antagonist: inactive; HEK cytotox: inconclusive; FLuc inh-1: inactive; 3T3 cytotox: inconclusive

How did O=C(Nc1ccc2c(c1)OCCO2)N1CCCC(c2nc(C3CCOCC3)no2)C1 (stereo not given) do in these assays?
hNpr1 antagonist: inactive; HEK cytotox: inactive; FLuc inh-1: 13µM; 3T3 cytotox: inactive; FLuc SDR -ATP: inactive; FLuc SDR ATP: inactive; FLuc inh-2: inconclusive

How did Cc1csc(Nc2ccc3ncn(C)c(=O)c3n2)n1 do in these assays?
hNpr1 antagonist: inactive; HEK cytotox: inconclusive; FLuc inh-1: inactive; 3T3 cytotox: inconclusive

How did O=C(Cc1ccccn1)N1CCN(C(=O)c2nc3cccnc3n(CCc3ccccc3)c2=O)CC1 do in these assays?
HEK cytotox: inactive; 3T3 cytotox: inactive

What do the screens show for `Cn1nc(C(=O)N2CCC(Cc3nc(C4CC4)n[nH]3)C2)c2ccccc21` (stereo not given)?
hNpr1 antagonist: inactive; HEK cytotox: inactive; FLuc inh-1: inactive; 3T3 cytotox: inactive

Results for Cc1cc(C(=O)N2CCC3(CC2)CC(CN2CCOCC2)N(C)C3)n(C)n1 (stereo not given) ?
HEK cytotox: inactive; 3T3 cytotox: inactive

What do the screens show for `O=C(c1ccc(CSc2nc3ccncc3n2Cc2ccccc2F)cc1)N1CCCCC1`?
FLuc SDR -ATP: inactive; FLuc SDR ATP: inactive; FLuc inh-2: inconclusive

Results for CC(=O)N1Cc2ccccc2CC2(CCN(CC3CCOCC3)C2)C1 (stereo not given) ?
HEK cytotox: inconclusive; 3T3 cytotox: inactive

What do the screens show for `Cc1ccc(CN2CCCCCCNC(=O)[C@@H]3C[C@@H](C(=O)NCCc4c[nH]c5ccccc45)C[C@@H]32)o1`?
hNpr1 antagonist: inactive; HEK cytotox: inconclusive; FLuc inh-1: inactive; 3T3 cytotox: inconclusive

What do the screens show for `Cc1cc(C)cc(OCC(=O)Nc2ccc(-c3nc4ccccc4s3)cc2)c1`?
FLuc SDR -ATP: inactive; FLuc SDR ATP: inactive; FLuc inh-2: inactive

How did CC(C)c1nc(C2Cc3ccccc3N2C(=O)NC2CCCC2)no1 (stereo not given) do in these assays?
hNpr1 antagonist: inconclusive; HEK cytotox: inconclusive; FLuc inh-1: 7.9µM; 3T3 cytotox: inconclusive; FLuc SDR -ATP: inactive; FLuc SDR ATP: inactive; FLuc inh-2: inconclusive

Results for O=C(CCc1nc2ccccc2s1)N1CCCC1c1nc(CCOCC2CC2)no1 (stereo not given) ?
hNpr1 antagonist: inactive; HEK cytotox: inactive; FLuc inh-1: inactive; 3T3 cytotox: inactive

Results for CSc1ccc(-c2cccc(CN3CCC(NC(=O)c4ccc(Cl)cc4)CC3)c2)cc1 ?
HEK cytotox: inactive; 3T3 cytotox: inactive

What do the screens show for `COc1ccc(C(=O)N2CCCC(C(=O)N3CCCC(c4nc5ncccc5[nH]4)C3)C2)cc1` (stereo not given)?
HEK cytotox: inactive; 3T3 cytotox: inconclusive

How did Cc1ccc(Oc2c(CCC(=O)NC(C)C)c(C)nn2-c2ccccc2)cc1 do in these assays?
hNpr1 antagonist: inactive; HEK cytotox: inconclusive; FLuc inh-1: inactive; 3T3 cytotox: inconclusive

How did COC(=O)c1c(-c2cccs2)csc1NC(=O)c1ccc(Br)cc1 do in these assays?
FLuc SDR -ATP: inactive; FLuc SDR ATP: inactive; FLuc inh-2: 11.1µM

Results for Cn1nc(C2CCN(C(=O)c3ccc(F)cc3)CC2)n(Cc2ccccc2)c1=O ?
HEK cytotox: inactive; 3T3 cytotox: inconclusive

Results for O=C(NC1CCN(Cc2ccc(-c3ccsc3)cc2)C1)c1ccc(Cl)cc1 (stereo not given) ?
HEK cytotox: inactive; 3T3 cytotox: inactive
